# According to PubChem BioAssay AID2061306 (National Center for Advancing Translational Sciences (NCATS), 2025):
# Records with an inconclusive call do not appear. Activity calls are given as the source filed them. Calls follow the shape of the dose curve; as a rule, active = well fitted inhibition curve with a large enough effect; inconclusive = small, poorly fitted or top-dose-only effect; inactive = flat fitted curve, though single readings scatter.
# Assay: Identification of antibody-drug conjugate (ADC) payloads which are substrates of ATP-binding cassette drug efflux transporters: ABCB1-HEK293-pcDNA cell line
# Details: HEK293 empty-vector (pcDNA) control viability, CellTiter-Glo, 48 h
# Source text: Antibody-drug conjugates (ADCs) feature an antibody recognizing a specific protein joined to a potent toxic payload. Numerous antibody-drug conjugates have received FDA approval; however, clinical resistance arises. Resistance mechanisms include decreased expression or mutation of the antibody target, impaired payload release, or increased expression of ATP-binding cassette (ABC) efflux transporters associated with multidrug resistance. We therefore sought to characterize the interaction of ABC multidrug transporters with ADC payloads. We performed a high-throughput screen with 27 common ADC payloads using cells lines expressing ABC transporters P-glycoprotein (P-gp, encoded by ABCB1) or ABCG2 (encoded by ABCG2). Confirmatory assays were also performed using cells transfected to express P-gp, ABCG2, or MRP1 (encoded by ABCC1). Several commonly used ADC payloads were substrates of P-gp, including calicheamicin gamma1, monomethyl auristatin E, DM1, and DM4. All the pyrrolobenzodiazepines tested - SJG136, SGD-1882, SG2057, and SG3199 - were substrates of P-gp, ABCG2, and MRP1. […] These findings highlight the risk of transporter-mediated resistance with certain ADC payloads and underscore the importance of selecting payloads that evade ABC transporter recognition in future ADC development.
# HEK-293 cells were transfected with empty vector (pcDNA) or vector containing the human ABCB1 (MDR-19), ABCG2 (R-5), or ABCC1 gene (MRP1) and were maintained in EMEM with 2 mg/mL G418 added to maintain transporter expression. The HeLa derivative KB-3-1 and the P-gp overexpressing KB-8-5-11 subline were maintained in DMEM; KB-8-5-11 additionally received 100 ng/mL colchicine. H460 parental cells were obtained from the Division of Cancer Treatment and Diagnosis Tumor Repository, National Cancer Institute at Frederick, MD and were cultured in RPMI. The ABCG2 expressing subline H460 MX20 was generated by selecting H460 cells in 20 nM mitoxantrone. Media in all cases was supplemented with 10% FBS and 1% penicillin-streptomycin. We explored 27 common ADC payloads, in two orthogonal, paired cell line sets-a drug selected and transfected set for each transporter--to identify substrates of the ABC transporters P-gp and ABCG2. Compounds were sourced from Levena Biopharma (San Diego, CA), Selleck Chem (Houston, TX), ChemieTek (Indianapolis, IN), or Microsource Discovery Systems (Gaylordsville, CT). Screening was performed as previously described. Briefly, cells were plated at a density of 500 cells/well in 1536 well plates with compounds added using a 1536-head pin tool (Kalypsys, San Diego CA). Cells were incubated with cytotoxic drugs and processed with CellTiter Glo reagent (Promega, Madison, WI) to determine viability after 48 hours. P-gp substrates were identified by comparing compound activity between paired sets of low-expressing (sensitive) and over-expressing (resistant) cell lines.
row,Compound,Potency
1,CN(C)CCOc1ccc2[nH]c(C(=O)N3C[C@@H](CCl)c4c3cc(O)c3ccccc43)cc2c1,0.4 nM (active)
2,COC(=O)c1cc2c3c(cc(O)c2[nH]1)N(C(=O)c1cc2cc(OC)c(OC)c(OC)c2[nH]1)CC3CCl (stereo not given),0.4 nM (active)
3,CCc1c2c(nc3ccc(O)cc13)-c1cc3c(c(=O)n1C2)COC(=O)[C@]3(O)CC,4.7 nM (active)
4,COc1cccc2c1C(=O)c1c(O)c3c(c(O)c1C2=O)C[C@@](O)(C(=O)CO)C[C@@H]3O[C@H]1C[C@H](N)[C@H](O)[C@H](C)O1,29.8 nM (active)
5,CC(C)(C)OC(=O)Nc1ccc2[nH]c(C(=O)N3C[C@@H](CCl)c4c3cc(O)c3ccccc43)cc2c1,8.4 nM (active)
6,CCN(C(C)=O)[C@H]1CO[C@@H](O[C@H]2[C@H](O[C@H]3C#C/C=C\C#C[C@]4(O)CC(=O)C(NC(=O)OC)=C3/C4=C\CSSSC)O[C@H](C)[C@@H](NO[C@H]3C[C@H](O)[C@H](SC(=O)c4c(C)c(I)c(O[C@@H]5O[C@@H](C)[C@H](O)[C@@H](OC)[C@H]5O)c(OC)c4OC)[C@@H](C)O3)[C@@H]2O)C[C@@H]1OC,1.5 nM (active)
7,COc1ccc(C2=CN3C(=O)c4cc(OC)c(OCCCOc5cc6c(cc5OC)C(=O)N5C=C(c7ccc(N)cc7)C[C@@H]5C=N6)cc4N=C[C@H]3C2)cc1,1.3 nM (active)
8,CCN[C@H]1CO[C@@H](O[C@H]2[C@H](O[C@H]3C#C/C=C\C#C[C@]4(O)CC(=O)C(NC(=O)OC)=C3/C4=C\CSSSC)O[C@H](C)[C@@H](NO[C@H]3C[C@H](O)[C@H](SC(=O)c4c(C)c(I)c(O[C@@H]5O[C@@H](C)[C@H](O)[C@@H](OC)[C@H]5O)c(OC)c4OC)[C@@H](C)O3)[C@@H]2O)C[C@@H]1OC,0.2 nM (active)
9,COc1cccc2c1C(=O)c1c(O)c3c(c(O)c1C2=O)C[C@@](O)(C(=O)CO)C[C@@H]3O[C@H]1C[C@H]2[C@H](O[C@@H]3[C@@H](OC)OCCN32)[C@H](C)O1,0.0334 nM (active)
10,COc1cc2cc(c1Cl)N(C)C(=O)C[C@H](O)[C@]1(C)O[C@H]1[C@H](C)C1C[C@@](O)(NC(=O)O1)[C@H](OC)/C=C/C=C(\C)C2,2980 nM (active)
